± gives the standard deviation of the averaged measurements. The full ranking holds about 25,000 sequences; the median of “ln(normalized median fluorescence intensity)” is about 8.9, and the highest 2% start at about 10. This excerpt belongs to a sample that is enriched for the highest values.

Experimental findings from the supplement of paper PMC11417369 are described below.

The assay relates to PfAP2-LT AP2 domain (GST-tagged). As to the kind of experiment: gcPBM binding intensity (ln(normalized median fluorescence intensity)); higher = stronger DNA binding. Summed up: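 Using an Agilent 4 × 180k array, primer-extended double-stranded 36-bp intergenic genomic probes and negative controls were exposed for 1 h to GST-fused P. falciparum DNA-binding domains expressed in E. coli. Binding was carried out in 1× PBS with 1% milk, 0.2 mg/ml BSA, 0.5% salmon testes DNA and 0.03% Triton X-100, and protein was detected with Alexa488 anti-GST antibody and a 488 nm scan. Binding intensity is the highest Masliner-normalised natural-log median intensity across replicate spots of either probe orientation.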
“ATTATGTTTCTTTTTTTTTTTAAAGGATGTCTTTTT [CACACA_negctrl_site974]”: the “gcPBM binding intensity (ln)” value was 8.62 ± 0.56.

Regarding “ACTATTAAAATGAATACACACAAATATAAAAATATA [CACACA_site4145]”, the “gcPBM binding intensity (ln)” value amounted to 8.96 ± 0.5.

For “TCTTTATTATTCGCCACACACATATAAATATAAATA [CACACA_site7441]”, the “gcPBM binding intensity (ln)” value was 8.93 ± 0.4.

For “AATCTGATTTGTATATGTACACAAATATTTTTATTT [XGTACX_site5295]”, the “gcPBM binding intensity (ln)” value was determined as 8.99 ± 0.53.

As for “TATATATATATTTATACACACACATATATTTATATA [CACACA_site8054]”, the “gcPBM binding intensity (ln)” value worked out at 9.13 ± 0.29.

On to “AAAAACAACACAGATAAATTAACACACACACACATA [XGTACX_negctrl_site588]”, for which the “gcPBM binding intensity (ln)” value came to 10.1 ± 0.12.

In the case of “ACATACATACCCCCACGTACGTACCGAAACACCACC [XGTACX_site1982]”, the “gcPBM binding intensity (ln)” value came to 9.74 ± 0.028.

As to “CTCTTGTCATTTTGCACACACACATGGATAGGTTAT [CACACA_site5655]”, the “gcPBM binding intensity (ln)” value came to 9.81 ± 0.33.

Turning to “ATAGACAGCGCACAAACACACAAACACCCACCCACA [CACACA_site8043]”, the “gcPBM binding intensity (ln)” value came out at 9.99 ± 0.31.

Turning to “TAATGAAGATATATAACACACAAAAGTTATAAATAT [CACACA_site6678]”, the “gcPBM binding intensity (ln)” value is 8.97 ± 0.43.

On to “GCTTATTAATATCATACACACATAGATATATTTATA [CACACA_site3104]”, for which the “gcPBM binding intensity (ln)” value came out at 8.91 ± 0.39.

Turning to “ATTTGTTATATATTCTTTTATGTTAATAATTCGAAT [CACACA_negctrl_site378]”, the “gcPBM binding intensity (ln)” value was 8.7 ± 0.45.

With “TGAACTCATAGGAAAACACACATATGTGCAATATAT [CACACA_site6231]”, the “gcPBM binding intensity (ln)” value worked out at 9.12 ± 0.36.

As for “AAGAAAATAGGGTTCATAGGATTATACTTTTGGAAT [TGCATGCA_negctrl_site80]”, the “gcPBM binding intensity (ln)” value turned out to be 8.59 ± 0.54.

As for “TAATACTTAATGAACACATGCACATATACATAGTAT [TGCATGCA_site496]”, the “gcPBM binding intensity (ln)” value amounted to 8.82 ± 0.47.

As for “TTATGATCATTTATATGTACACATAATTTTTGTGCT [XGTACX_site5568]”, the “gcPBM binding intensity (ln)” value stood at 9.03 ± 0.44.

Consider “AAGGATCACGCACAAACACACATATTTATATTTATA [CACACA_site6405]”, for which the “gcPBM binding intensity (ln)” value came out at 9.14 ± 0.45.

As to “AACATACATAGACACACACACACACGCACACGCACA [CACACA_site6373]”, the “gcPBM binding intensity (ln)” value was found to be 10.35 ± 0.071.

Take “TATAAATAAAAACACACACACATATATATATATATA [CACACA_site2319]”: the “gcPBM binding intensity (ln)” value was determined as 9.88 ± 0.12.

On to “TATATATAATATGAATGTACACAAAAAGGTAATACA [XGTACX_site6202]”, for which the “gcPBM binding intensity (ln)” value was found to be 9.11 ± 0.62.

On to “CCCACAGACGGACACACACACATATATATATATATA [CACACA_site4351]”, for which the “gcPBM binding intensity (ln)” value was 10.4 ± 0.22.

Take “AACATATATAATATTTGTACTTATATACAAAATATG [XGTACX_site7502]”: the “gcPBM binding intensity (ln)” value was 8.64 ± 0.4.

As for “AAACTTGTAAGAAACACACACACACCCATATATATA [CACACA_site797]”, the “gcPBM binding intensity (ln)” value amounted to 9.96 ± 0.15.

Consider “ATATGTTCTACAAAAAAGATGTCGATTTATTTTCTT [CACACA_negctrl_site1179]”, for which the “gcPBM binding intensity (ln)” value came to 8.56 ± 0.49.

Take “AAAAAAAAAAAAAACACACACACACCCATACACATA [CACACA_site2860]”: the “gcPBM binding intensity (ln)” value stood at 10.19 ± 0.078.

As for “TATTAATCCTTTTGCTTGGAAACATTCAAAAGGAAG [CACACA_negctrl_site1129]”, the “gcPBM binding intensity (ln)” value is 8.18 ± 0.41.

“TTATATATATATATATGTACACATATATAACATGAT [XGTACX_site6643]”: the “gcPBM binding intensity (ln)” value was found to be 9.19 ± 0.28.

On to “GATGGATTTATTTAAAGTACATATTTAAAAAACTGT [XGTACX_site7567]”, for which the “gcPBM binding intensity (ln)” value stood at 8.51 ± 0.49.

Regarding “TACTATAACAGACATACACACAAAAAAAAAAAAAAA [CACACA_site538]”, the “gcPBM binding intensity (ln)” value worked out at 9.03 ± 0.47.

“TATATATATTATAATACATGCGGTGATGAAAGTTAT [TGCATGCA_site924]”: the “gcPBM binding intensity (ln)” value amounted to 9.07 ± 0.58.

Regarding “AGTAATTTAAGGAATACACACAAGAAAAAAATAAGA [CACACA_site6177]”, the “gcPBM binding intensity (ln)” value is 9.13 ± 0.61.

Consider “TTATTTATAATATATACACACTAACATTATTTATCC [CACACA_site4835]”, for which the “gcPBM binding intensity (ln)” value came out at 8.8 ± 0.51.

As to “AACATACATAAACACACACACACACCCACAGAGACA [CACACA_site4430]”, the “gcPBM binding intensity (ln)” value is 10.29 ± 0.035.

With “ATGTAGACTGAAACCACACACACATATATATATATA [CACACA_site606]”, the “gcPBM binding intensity (ln)” value was found to be 10.2 ± 0.2.

Regarding “AATAAATAAATACATCTCAGTATATAAACAAACAAA [CACACA_negctrl_site1604]”, the “gcPBM binding intensity (ln)” value was found to be 8.89 ± 0.51.

With “AAAAAAAAAAAACACACACACACACTAATACATACA [CACACA_site8135]”, the “gcPBM binding intensity (ln)” value was determined as 10.1 ± 0.12.

For the sequence “CATACACCCGGACACACACACACACCCATATATAAT [CACACA_site4494]”, the “gcPBM binding intensity (ln)” value is 10 ± 0.35.

“CATATATACTCATACACACACACACCGACACAGACA [CACACA_site5026]”: the “gcPBM binding intensity (ln)” value turned out to be 9.84 ± 0.17.

As for “CACACGCACAGACACACACACACATATAAATATGTA [CACACA_site6300]”, the “gcPBM binding intensity (ln)” value amounted to 9.89 ± 0.37.

For the sequence “AGGGACATATATATCACACACAAAAATTAGTCCCTT [CACACA_site2778]”, the “gcPBM binding intensity (ln)” value was determined as 9.39 ± 0.44.

On to “TATATACATAAACACACACACACATATATATATATA [CACACA_site8707]”, for which the “gcPBM binding intensity (ln)” value turned out to be 9.89 ± 0.2.

Regarding “ATTTGGCAGAAACACACACACACACCCACCCACATA [CACACA_site589]”, the “gcPBM binding intensity (ln)” value amounted to 10.2 ± 0.35.

With “TTAATATTATGTTAAAGTACTTTATATATATATAAT [XGTACX_site2646]”, the “gcPBM binding intensity (ln)” value was determined as 8.57 ± 0.3.

As for “ATTATATATATGTGCACACAAAAGATATATATATAT [CACACA_site5205]”, the “gcPBM binding intensity (ln)” value was determined as 9.95 ± 0.26.

As for “AAATGTACAGGACGCACACACATATATATATATATA [CACACA_site3674]”, the “gcPBM binding intensity (ln)” value is 10.11 ± 0.05.

For the sequence “TATATATATATATATATATATATATATATATGTATA [TGCATGCA_negctrl_site17]”, the “gcPBM binding intensity (ln)” value is 9.8 ± 0.38.
